HP1b chromo inh: HTS for Inhibitors of HP1-beta Chromodomain Interactions with Methylated Histone Tails | AlphaScreen HP1-beta / biotin-H3K9me3 peptide binding | 390,000 compounds, 0.56% hits | AID 540317, 2011 | Chromobox protein homolog 1 (Homo sapiens), P83916 | Potency, µM (top dose mostly 114 µM), inactives show top-dose activity change, negative = inhibition, usual class: inhibitors; note: nearly all actives have a fitted effect of over 70% in size
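AlphaScreen: HP1-beta (50 nM) preformed 30 min with biotin-H3(1-18)K9me3 peptide (50 nM) in PBS pH 7.4, 0.01% Tween-20. Compound added for 30 min at RT, then streptavidin donor/nickel chelate acceptor beads (10 ug/mL) for 30 min.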
G9a inh: qHTS Assay for Inhibitors of Histone Lysine Methyltransferase G9a. Histone-lysine N-methyltransferase EHMT2 (Homo sapiens), Q96KQ7. G9a H3K9 monomethylation, AlphaScreen, 2 h. Potency, µM (titrated, usually from 102 µM), inactives show at the top dose activity, negative = inhibition, usual class: inhibitors. 350,000 compounds, 8.8% hits. AID 504332, 2011; note: % is set by controls: 0 for no effect and ±100 for the full control effect; nearly all actives have a fitted effect of over 75% in size
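Readings reflect AlphaScreen signal from monomethyl-H3K9 antibody detection. HMT at 20 nM; substrate b-H3K9 500 nM; cofactor SAM 20 uM; 2 h RT reaction; compounds tested as titrations in qHTS with 15 min preincubation.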
BAZ2B inh: qHTS Assay for Inhibitors of BAZ2B; AlphaScreen BAZ2B-H3K14Ac peptide displacement; Bromodomain adjacent to zinc finger domain protein 2B (Homo sapiens), Q9UIF8; Potency, µM (titrated, usually from 114 µM), for inactives: top-dose activity change, negative = inhibition, actives largely listed as inhibitors; AID 504333, 2011; 360,000 compounds, 4.4% hits; note: % is set by controls: 0 for no effect and ±100 for the full control effect; nearly all actives have a fitted effect of over 60% in size
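AlphaScreen displacement of biotin-H3(5-23)K14Ac peptide (50 nM final) from BAZ2B (50 nM final) in PBS pH 7.4, 0.01% Tween-20; complex preformed 30 min RT, then compounds (top 110 uM) 30 min RT, beads 20 min dark.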
JMJD2A Tudor: qHTS Assay for Inhibitors of JMJD2A-Tudor Domain | Potency, µM (doses to about 114 µM), for inactives: at the top dose activity change, negative = inhibition, hits mostly inhibitors | 390,000 compounds, 4.4% hits | AID 504339, 2011 | AlphaScreen JMJD2A-Tudor / H3K4me3 peptide binding | Lysine-specific demethylase 4A (Homo sapiens), O75164; note: % is set by controls: 0 for no effect and ±100 for the full control effect; nearly all actives have a fitted effect of over 50% in size
Sfp inh: qHTS Assay for Inhibitors of Bacillus subtilis Sfp phosphopantetheinyl transferase (PPTase) | 4'-phosphopantetheinyl transferase ffp (Bacillus subtilis), Q9F4F7 | Potency, µM, for the others: largest response in the series, negative = inhibition, most hits filed as inhibitors | 310,000 compounds, 3.5% hits | Biochemical Sfp PPTase activity, qHTS | AID 1490, 2009;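 note: the enzyme is Sfp with the accession as filed and its product quenches rhodamine fluorescence; 0% = enzyme reaction without inhibitor and -100% = no enzyme wells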
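Reaction rates are the 30-min fluorescence difference (ex 525, em 598 nm) in wells containing 15 nM Sfp, 5 uM rhodamine-CoA and 12.5 uM BHQ-2-YbbR at pH 7.6 with 10 mM MgCl2.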
L3MBTL1 inh: qHTS Assay for the Inhibitors of L3MBTL1 | 230,000 compounds, 0.66% hits | AlphaScreen L3MBTL1–H3K9me1 peptide binding | Lethal(3)malignant brain tumor-like protein 1 (Homo sapiens), Q9Y468 | Potency, µM (doses to about 57.1 µM), for inactives: top-dose activity, negative = inhibition, most hits filed as inhibitors | AID 485360, 2010; note: % is set by controls: 0 for no effect and ±100 for the full control effect; nearly all actives have a fitted effect of over 60% in size
Target sequence (Q9Y468 whole entry, looked up): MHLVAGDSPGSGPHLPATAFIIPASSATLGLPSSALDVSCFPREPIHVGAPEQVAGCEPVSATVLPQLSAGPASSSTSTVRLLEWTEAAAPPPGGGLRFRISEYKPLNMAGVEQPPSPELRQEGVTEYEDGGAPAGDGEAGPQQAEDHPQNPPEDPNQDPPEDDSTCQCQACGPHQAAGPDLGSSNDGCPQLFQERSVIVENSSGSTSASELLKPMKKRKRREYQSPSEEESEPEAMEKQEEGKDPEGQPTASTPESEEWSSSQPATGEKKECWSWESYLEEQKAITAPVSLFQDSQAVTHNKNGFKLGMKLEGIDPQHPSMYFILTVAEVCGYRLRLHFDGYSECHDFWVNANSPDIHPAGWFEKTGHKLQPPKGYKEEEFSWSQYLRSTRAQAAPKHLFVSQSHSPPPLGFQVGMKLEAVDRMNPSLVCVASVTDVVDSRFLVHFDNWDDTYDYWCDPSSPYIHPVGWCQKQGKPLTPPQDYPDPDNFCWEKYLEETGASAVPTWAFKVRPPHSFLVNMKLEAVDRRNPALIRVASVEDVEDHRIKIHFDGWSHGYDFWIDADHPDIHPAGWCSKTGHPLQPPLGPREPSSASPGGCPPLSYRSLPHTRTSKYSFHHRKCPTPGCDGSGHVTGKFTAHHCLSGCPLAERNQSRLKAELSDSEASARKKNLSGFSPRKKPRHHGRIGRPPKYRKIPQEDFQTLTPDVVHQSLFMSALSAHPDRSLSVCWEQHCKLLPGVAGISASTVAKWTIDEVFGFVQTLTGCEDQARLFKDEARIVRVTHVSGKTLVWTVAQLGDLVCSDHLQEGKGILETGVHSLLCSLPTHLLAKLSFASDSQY
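L3MBTL1 (50 nM) pre-complexed 30 min with biotinylated H3(1-15)K9me1 peptide (75 nM), then compounds added for 30 min at room temperature; AlphaScreen streptavidin donor/nickel chelate acceptor beads (10 ug/mL final) read after 30 min dark incubation.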
* marks the source's active call; other numbers are inactive results; ? = inconclusive; . = no result shown; [ ] = another dose, or the depositor's remark. The list is not random: actives were taken first. Their share in the collection is about 12%. Calls come from the whole dose curve; as a rule, active = well fitted curve in the direction sought with a large enough effect; inconclusive = small, poorly fitted or top-dose-only effect, or another doubt; inactive = no such curve, though single readings can be large; an effect the other way counts as inactive or inconclusive. Potency is the fitted concentration of half-maximal effect.

SMILES	HP1b chromo inh	G9a inh	BAZ2B inh	JMJD2A Tudor	Sfp inh	L3MBTL1 inh
COc1ccc(NC2c3ccccc3C(=O)N2Cc2ccc3c(c2)OCO3)cc1 (stereo not drawn)	?	45µM*	50µM*	40µM*	-11%	.
NCc1ccccc1	13%	4%[59 µM]	-5%	-14%	16%	5%
Fc1ccc(Sc2ccccc2CNC2=NCCN2)cc1	10%	6.3µM*	-5%	-14%	2%	-4%
CCc1ccc(NC(=O)c2ccc3c(O)c(S(=O)(=O)c4ccccc4)c(=O)[nH]c3c2)cc1	32%	-16%[59 µM]	-21%	-22%	.	.
CCN1C(=O)S/C(=C/c2c(OCc3ccc(C(=O)O)cc3)ccc3ccccc23)C1=O	-4%	50µM*	?	?	?	-5%
CCn1c(-c2ccc3[nH]c(C)c(C)c3c2)n[nH]c1=S	-26%	2.8µM*	?	22µM*	-27%	-12%
CC(C)OCCCn1c(=S)[nH]c2ncccc2c1=O	-6%	50µM*	-7%	?	-10%	-2%
Cc1ccc(-n2nc3c(N4CCC(C(=O)NC(C)c5ccccc5)CC4)nnc(C)c3c2C)cc1 (stereo not drawn)	73%	-13%[59 µM]	-33%	-23%	.	.
O=C(O)COc1ccccc1-c1nc(-c2ccccc2)c(-c2ccccc2)[nH]1	-5%	79µM*	?	-33%	-29%	-5%
Nc1cc(-c2ccccc2)nn1Cc1ccccc1	11%	-40%	.	-10%	15%	.
Cc1cccc(N2CCN(C(=O)CCn3c(=O)c4cccn4c4cccnc43)CC2)c1C	13%	-4%[59 µM]	-11%	-15%	.	.
COc1ccc(OC)c(NC(=O)CCCc2ccccc2)c1	21%	.	-7%	-12%	7%	.
CCOc1ccc(CCNC(=O)C2CCN(c3ncnc4c3nc3n4CCCCC3)CC2)cc1	28%	-2%[59 µM]	-5%	-14%	.	.
CN(CC(=O)Nc1ccc(Cl)cc1)C(=O)c1ccc(-n2cncn2)c([N+](=O)[O-])c1	16%	-4%	0%	-9%	.	-2%
COC(=O)c1cc(F)c(S(=O)(=O)N2CCN(S(=O)(=O)c3ccc4c(c3)OCCO4)CC2)cc1F	.	.	.	-7%	.	.
CSc1ccccc1Sc1cc(C(=O)O)c2ccccc2n1	23%	10µM*	-1%	3%	-22%	-10%
CCOc1ccc(-c2nc(SCC(=O)Nc3cc(F)ccc3F)n3[nH]c(=O)cc3n2)cc1	-6%	-6%[59 µM]	-36%	?	.	.
O=C(CCN1CCCC1Cc1ccccc1)c1ccc2c(c1)OCCO2 (stereo not drawn)	?	2.8µM*	?	89µM*	50µM*	.
Cc1ccc(NCc2cccnc2)cc1	-6%	56µM*	?	40µM*	10%	.
CCS(=O)(=O)c1ncc(Cl)c(C(=O)Nc2ccc(S(=O)(=O)N(C)c3ccccc3)cc2)n1	1%[57 µM]	40µM*	?	-22%	?	.
O=S(=O)(Nc1ccc(-c2ccc(N3CCCC3)nn2)cc1)c1ccc(OC(F)(F)F)cc1	14%[57 µM]	6%[59 µM]	-11%	-21%	.	.
O=C(Nc1ccc(N2CCCC2)c(Cl)c1)c1ccc([N+](=O)[O-])o1	?	25µM*	18µM*	45µM*	-5%	.
COc1cccc(/C=C/C(=O)NNC(=O)c2ccccc2)c1OC	49%	.	.	-6%	.	-1%
CCc1ccc(Nc2n[n+](-c3ccccc3)c(-c3c(Cl)cccc3Cl)s2)cc1	-5%	14µM*	8.9µM*	16µM*	71µM*	?
CCCN1C(=O)/C(=c2\s/c(=C3\C=Cc4ccccc4N3CC)c(=O)n2-c2ccccc2)SC1=S	.	7%	-2%	.	10%	1%
SMILES	HP1b chromo inh	G9a inh	BAZ2B inh	JMJD2A Tudor	Sfp inh	L3MBTL1 inh
c1coc(CSSCc2ccco2)c1	?	20%[2.33 µM]	-4%	56µM*	.	-6%
CCn1c(SCC(=O)Nc2ccc(N(C)C)cc2)nnc1-c1ccco1	25%	40µM*	-36%	-6%	10%	.
CN1CCC(NC(=S)Nc2cccc([N+](=O)[O-])c2)CC1	6%	45µM*	-20%	-13%	-4%	1%
Cc1c(Br)c([N+](=O)[O-])nn1CCCC(=O)Nc1sc2c(c1C#N)CCC2	?	?	?	50µM*	22µM*	-9%
N#C/C(=C\c1ccc(-c2ccc([N+](=O)[O-])cc2Br)o1)C(=O)N1CCN(c2ccccc2)CC1	-16%	4µM*	?	?	2%	-16%
COc1ccc(C(=O)Nc2cc(C)c(NC(=O)c3ccccn3)cn2)cc1	37%	45µM*	-21%	-12%	-17%	.
CO[C@H]1COC(=O)C/C=C\[C@@H](C)[C@H](OC)COC(=O)CCC[C@@H]1C	.	.	.	.	14%	.
CCOc1cccc(-c2nnc3sc(C4CCCCC4)nn23)c1	?	35µM*	-5%	-25%	?	-2%
CCCCC(=O)Nc1sc2c(c1C#N)CC(C)(C)OC2	10%	13%	9%	45µM*	9%	11%
CCOc1ccc(C2=CS/C(=C(\C#N)c3nnc4n3CCCCC4)N2CC)cc1	7%	-11%[59 µM]	-36%	-35%	-6%	-2%
Cn1cc(Cl)c(-c2n[nH]c(=S)n2-c2ccc(F)cc2)n1	47%	7.9µM*	-3%	?	-2%	8%
CN1C(=O)C(C)(C)c2cc(S(=O)(=O)N3CCC(C(=O)Nc4ccc(Cl)cc4)CC3)ccc21	37%	10%	-29%	-14%	14%	2%
CCc1ccc(C(=O)c2cn(CC(=O)Nc3cc(OC)ccc3OC)c3nc(C)ccc3c2=O)cc1	0%	-25%[59 µM]	-34%	-28%	.	.
COc1cc(NC(=O)CCc2nc(-c3cccs3)no2)cc(OC)c1OC	6%	1%[59 µM]	-24%	-13%	17%	4%
Cc1ccc(/C=C2\SC(=S)N(CCC(=O)NNC(=O)c3ccncc3)C2=O)cc1	-14%	.	2%	-15%	-12%	.
COc1ccc(C(=O)NC(=S)Nc2ccccc2F)cc1	?	?	2%	-10%	-9%	11%
